In PubChem BioAssay (NCI):
About 83,000 compounds went through this panel and 20% of them were active in at least one assay; those are over-represented in the sample as a whole.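 How to read the values: 0–100, growth inhibition (40 = 60% inhibited); 0, no net growth; -100 to 0, cell death (-40 = 40% of starting cells died; -100 = all dead).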 A number with no mark means an inactive call. Calls of active or inactive are those of the source.

test system: NCI-H322M lung; experiment: NCI-60 one-dose screen, 48 h (100 = growth as untreated, 0 = no growth, -100 = all killed); settings: 10 µM unless noted
Description: Growth inhibition of the NCI-H322M human Non-Small Cell Lung tumor cell line is measured as a screen for anti-cancer activity. Cells are grown in 96 well plates and exposed to the test compound for 48 hours. Compounds are tested at a single concentration, which is 10^-5 M for most compounds. The reported endpoint is percent growth (GI% or GIPRCNT), where numbers from 0 - 100% represent growth inhibition, and numbers from -100% - 0 represent cell death. For example, a value of 40 represents 60% growth inhibition. A value of 0 means no net growth occurred over the course of the experiment. A value of -40 indicates 40% of cells at the beginning of the experiment died by the end of the experiment. A value of -100 means all cells are dead at the end of the experiment.
NCI-60 Human Tumor Cell Lines Screen was performed using the standard one-dose NCI protocol, which is described in more detail at https://dtp.cancer.gov/discovery_development/nci-60/default.htm.
Compounds with GIPRCNT values below 10 were considered active. Activity score was based on GIPRCNT using the following formula: […]
Score is 0 for GIPRCNT values of 100 or above, 50 for GIPRCNT values of 0, and 100 for GIPRCNT values of -100.

SMILES | growth
Nc1cc(C(F)(F)F)c(-c2cc(N3CCOCC3)nc(N3CCOCC3)n2)cn1 | -18.3% (active)
CC[n+]1c(/C=C/C=C2\N(C)c3ccccc3C2(C)C)sc2ccccc21 | 25.6%
COc1cc(Nc2ncc(F)c(Nc3ccc4c(n3)N(COP(=O)(O)O)C(=O)C(C)(C)O4)n2)cc(OC)c1OC | 20.6%
O=C1NC(=O)[C@@H](c2cn3c4c(cccc24)CCC3)[C@@H]1c1c[nH]c2ccccc12 | 41.9%
CNC(=O)c1cnc(C)nc1-c1cc(C(C)(C)C)c(O)c(C(C)(C)C)c1 | 104%
CCCNC(=O)c1cn2ncnc(Nc3cc(C(=O)NC4CC4)ccc3C)c2c1C | 47.5%
Brc1ccc([I+]c2ccc(Br)cc2)cc1 | 48.1%
CN1CCN(c2ccc(C(=O)Nc3n[nH]c4ccc(Cc5cc(F)cc(F)c5)cc34)c(NC3CCOCC3)c2)CC1 | 33.8%
COc1cc(Nc2ncc(F)c(Nc3ccc4c(n3)NC(=O)C(C)(C)O4)n2)cc(OC)c1OC | 41.8%
Nc1ncnc2c1c(-c1cccc(OCc3ccccc3)c1)cn2C1CC(CN2CCC2)C1 (stereo not given) | 42.9%
Cc1sc2c(c1C)c(=O)nc1c(-c3nc4ccccc4s3)n[nH]n12 | 96.2%
COc1cc(N2CCC(N(C)C)CC2)ccc1Nc1ncc(Cl)c(Nc2ccccc2P(C)(C)=O)n1 | -9.57% (active)
O=C(NCCO)Nc1ccc(-c2nc(N3CCOCC3)c3cccn3n2)cc1 | 18%
CCN(CC)CCCC(C)Nc1cc(-c2ccc(C(F)(F)F)cc2)c(C#N)c2nc3ccccc3n12 (stereo not given) | 38.9%
COc1ccc2c(CCC(c3ccccc3)c3ccccc3)c3[n+](cc2c1OC)CCc1cc2c(cc1-3)OCO2 | 33.1%
CC(=O)Oc1ccccc1C(=O)N=C1[Se]CCN1C(=O)c1ccccc1OC(C)=O | -21.7% (active)
CC1=CC2c3oc(-c4ccccc4)c(C(=O)c4ccccc4)c3CNC2C=C1 (stereo not given) | 94.6%
O=C(CNc1nc(-c2ccc(Cl)cc2)cs1)Nc1ccc(-c2nc3ccccc3s2)cc1 | 91.6%
O=C1C=CC2(NN=C(c3ccccc3)N2c2cccc(Cl)c2)C(Cl)=C1 (stereo not given) | 82.6%
c1cc(OCCN2CCCCC2)cc(-c2n[nH]c3ccc(-c4ncn[nH]4)cc23)c1 | 37.6%

SMILES | growth
C=C1CC[C@@H]2[C@](C)(COC(C)=O)[C@H](OC(C)=O)CC[C@@]2(C)[C@@H]1C/C=C1/C(=O)OC[C@H]1OC(C)=O | 101%
CCN1CCN(c2nc(C)cc(N(CCNc3ccnc4cc(Cl)ccc34)Cc3ccc4c(c3)OCO4)n2)CC1 | 36.3%
Nc1cc2c(cc1Br)-c1c(C(=O)O)cccc1C2O (stereo not given) | 107%
Nc1c2c(c(O)c3c1=C(CO)C=N3)=NCCS2 | -96% (active)
N#Cc1c(-c2ccc(C(F)(F)F)cc2)cc(NCC2CCS(=O)(=O)CC2)n2c1nc1ccccc12 | 100%
COc1cc2cc(NCc3ccc(Cl)cc3)nc(C)c2cc1OC | 44.6%
COc1ccc(-c2ccc3c(N4CCOC[C@@H]4C)nc(N4CCOC[C@@H]4C)nc3n2)cc1CO | -5.27% (active)
CN(C)CCOC(=O)Nc1nc2ccc(Sc3ccccc3)cc2[nH]1 | 36.9%
Cc1cc(N(CCNc2ccnc3cc(Cl)ccc23)Cc2cccs2)nc(Cl)n1 | -24.7% (active)
CC1(O)CCC2CC3OC3(C)CCC3OC3(C)C(O)CC1C2(C)C (stereo not given) | 115%
COc1ccc2c(OCc3nnc4ccc(-c5ccccc5)nn34)ccnc2c1 | 92% [2.5 µM]
COC(=O)C1CCc2sc3ncnc(Nc4cn[nH]c4C(=O)Nc4ccc(CN5CCN(C)CC5)cc4)c3c21 (stereo not given) | 8.74% (active)
O=C(NOCCO)c1cc(CN2OCCCC2=O)c(F)c(F)c1Nc1ccc(I)cc1F | 15.4%
O=C(O)C1(Cc2cccc(Nc3nccs3)n2)CCC(Oc2cccc(Cl)c2F)CC1 (stereo not given) | 76.4%
O=S1(=O)OC(c2cc(Cl)c(O)c(Br)c2)(c2cc(Cl)c(O)c(Br)c2)c2ccccc21 | 112%
CNC(=O)c1cc(Oc2ccc3nc(NC(=O)Nc4ccc(Cl)c(C(F)(F)F)c4)sc3c2)ccn1 | 23.7%
O=S1(=O)OC(c2ccc(O)c(Cl)c2)(c2ccc(O)c(Cl)c2)c2ccccc21 | 107%
Nc1ncnc2c1ccn2-c1cccc(NC(=O)c2ccc(N3CCOCC3)c(C(F)(F)F)c2)c1 | 80.6%
C=CCCCOC1[C@H](OCc2ccccc2)C(OCc2ccccc2)C(OC)O[C@@H]1CNC(=O)c1cccc(I)c1 (stereo not given in full) | 70.3%
O=C(Nc1ccc(Nc2ncnc3sc4c(c23)CCOC4)cc1)Nc1ccc(Cl)c(C(F)(F)F)c1 | 102%
